# Source: PubChem BioAssay
# Activity calls are given as the source filed them.
# Legend:
# [1] = system: Human papillomavirus type 1a protein E7 (residues 44-93); assay: HPV1a E7 fragment binders on microarrays, primary screen, biochemical, small-molecule microarray, residues 44-93, 635 nm fluorescence (AID 1108); conditions: small-molecule microarray binding, fluorescence 635 nm; higher = more signal;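 note: E7 fragment applied at 1 µg/mL in TBST for 1 h at 4 C; score combines spot fluorescence with its signal to noise ratio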
# [2] = modulators of HCV replicon luciferase signal, primary screen, HCV replication inhibitor project, Huh7 cells, luciferase reporter (AID 1109); conditions: 48 h, higher = more signal;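 note: huh7 hepatoma cells harbouring a luciferase neomycin HCV replicon reporter; luciferase luminescence as measure of HCV replicon replication; test concentration not given here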
# [3] = molecular target: Left-right determination factor 2 (Homo sapiens) (UniProt O00292); assay: LEFTY2 binders on small-molecule microarrays, primary screen, biochemical, small-molecule microarray, 635 nm fluorescence scan (AID 1110); conditions: LEFTY2 binding, higher = more signal
# [4] = molecular target: Calmodulin-1 (Homo sapiens) (UniProt P0DP23); assay: CALM1 binders on microarrays, EGTA buffer, profiling panel, biochemical, small-molecule microarray, Cy5-labelled CALM1 (AID 1111); conditions: Cy5-CALM1 binding fluorescence, higher = more signal;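 note: labelled calmodulin applied in Tris saline Tween buffer holding calcium plus EGTA and DTT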
# [5] = molecular target: Calmodulin-1 (Homo sapiens) (UniProt P0DP23); assay: calcium-bound CALM1 binders on microarrays, profiling panel, artefact control for SMM control-protein annotation, biochemical, small-molecule microarray, Cy5-labelled CALM1, plus calcium (AID 1112); conditions: Cy5-CALM1 binding fluorescence, higher = more signal;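 note: score merges spot fluorescence with signal to noise from triplicate slides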
# [6] = small-molecule microarray binders of probe aWnt5a, primary screen, biochemical, biotinylated probe, 635/667 nm fluorescence (AID 1113); conditions: higher = more signal;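 note: score merges 667 nm fluorescence intensity with signal-to-noise per printed feature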
# [7] = small-molecule microarray binders of probe aShh, primary screen, biochemical, biotinylated probe, 635/667 nm fluorescence (AID 1114); conditions: higher = more signal;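 note: probe is biotin-labelled aShh protein from a stem cell growth factor screen; measures binding of labelled protein to compounds printed on the slide; score merges feature fluorescence at 667 nm with signal-to-noise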
# [8] = small-molecule microarray binders of probe aNog, primary screen, biochemical, biotinylated probe, 635/667 nm fluorescence (AID 1115); conditions: higher = more signal;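 note: probe is biotinylated aNog protein used at 0.15 µg/mL for 1 h at 4 C; z-score combines 667 nm fluorescence of each spot with its signal to noise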
# [9] = molecular target: Torsin-1A-interacting protein 1 (Homo sapiens) (UniProt Q5JTV8); assay: LAP1 binders from COS7 cell lysate, primary screen, small-molecule microarray, 635/667 nm fluorescence (AID 1116); conditions: COS7-hLAP1 lysate binding, 635 nm fluorescence, higher = more signal
# [10] = molecular target: Alpha-bungarotoxin (Bungarus multicinctus) (UniProt P60615); assay: alpha-bungarotoxin binders on microarray, profiling panel, artefact control for SMM control protein annotation, biochemical, small-molecule microarray, Alexa647 label, 635/667 nm fluorescence (AID 1117); conditions: alpha-BTX-A647 binding fluorescence, higher = more signal
# Albumin (Bos taurus) = Albumin (Bos taurus) (UniProt P02769); assay: bovine serum albumin binders on microarray, profiling panel, artefact control for SMM control protein annotation, biochemical, small-molecule microarray, Alexa647 label, 635/667 nm fluorescence (AID 1118); conditions: BSA-A647 binding, fluorescence 635 nm, higher = more signal;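 note: score merges 667 nm emission intensity and signal-to-noise per printed compound spot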
# [11] = small-molecule microarray binders of probe aXIP, primary screen, biochemical, NeuroSMM set, 635/667 nm fluorescence (AID 1119); conditions: higher = more signal, called active from +8 up or from −8 down;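 note: probe is the protein aXip251-270 applied at 1 µg/mL to compound-printed slides; binding of probe to printed compounds measured as 667 nm fluorescence plus signal to noise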
# [12] = small-molecule binders of probe aNOTCH3, primary screen, biochemical, small-molecule microarray, 635/667 nm fluorescence (AID 1120); conditions: higher = more signal;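 note: probe is a biotin-tagged antibody raised against NOTCH3 rather than NOTCH3 protein; score merges spot fluorescence near 667 nm with spot signal to noise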
# [13] = small-molecule binders of probe aNOTCH2, primary screen, biochemical, small-molecule microarray, 635/667 nm fluorescence (AID 1121); conditions: higher = more signal;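 note: score merges feature fluorescence read at 667 nm with its signal to noise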
# [14] = molecular target: Carbonic anhydrase 2 (Homo sapiens) (UniProt P00918); assay: CAII small-molecule binders, profiling panel, biochemical, small-molecule microarray, Alexa647-labelled CAII (AID 1122); conditions: CAII-A647 binding fluorescence, higher = more signal
# [15] = COS7 lysate on small-molecule microarray, probe aHis, 635 nm (AID 1123); conditions: COS7 cell lysate, fluorescence, higher = more signal;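 note: z-score combines 667nm fluorescence intensity with signal-to-noise per printed compound spot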
# [16] = compound binding in COS7 lysate, probe aLAP1, primary screen, cell lysate, small-molecule microarray (AID 1124); conditions: probe aLAP1, fluorescence, higher = more signal;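 note: lysate comes from COS7 cells expressing LAP1 and is applied at 0.3 µg/mL; score merges spot fluorescence near 667 nm with signal-to-noise over triplicate slides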
# Sam68 (KHDRBS1) = assay: Sam68 small-molecule binders, primary screen, biochemical, small-molecule microarray, 635 nm fluorescence (AID 1125); conditions: small-molecule microarray binding, higher = more signal;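 note: score merges 667 nm channel intensity with signal to noise over triplicate slides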
# [17] = system: Chordin-like protein 2 (CHRDL2); assay: CHRDL2 small-molecule binders, primary screen, biochemical, small-molecule microarray, 635 nm fluorescence (AID 1126); conditions: small-molecule microarray binding, fluorescence 635 nm; higher = more signal;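 note: printed compound slides probed with Chrdl2 protein at 4 µg/mL for 1 h at 4 C; score merges 667 nm emission intensity with signal to noise over three replicate slides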
# [18] = molecular target: Concanavalin-A (Canavalia ensiformis) (UniProt P02866); assay: ConA small-molecule binders, primary screen, artefact control for SMM control protein annotation, biochemical, small-molecule microarray, Alexa647 label, 635 nm (AID 1127); conditions: ConA-A647 binding fluorescence, higher = more signal;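 note: z combines 667 nm emission intensity with signal-to-noise across three replicate slides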
# Chain of Concanavalin-A (Canavalia ensiformis) (P02866 whole entry, looked up): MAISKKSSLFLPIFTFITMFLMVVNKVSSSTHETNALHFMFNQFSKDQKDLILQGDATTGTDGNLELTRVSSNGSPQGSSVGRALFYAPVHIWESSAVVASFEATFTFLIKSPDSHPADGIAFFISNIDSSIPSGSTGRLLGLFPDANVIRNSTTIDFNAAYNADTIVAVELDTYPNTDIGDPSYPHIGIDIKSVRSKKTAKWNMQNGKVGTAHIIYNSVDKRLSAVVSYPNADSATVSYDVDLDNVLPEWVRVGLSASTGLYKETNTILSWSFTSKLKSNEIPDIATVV
# Chain of Torsin-1A-interacting protein 1 (Homo sapiens) (Q5JTV8 whole entry, looked up): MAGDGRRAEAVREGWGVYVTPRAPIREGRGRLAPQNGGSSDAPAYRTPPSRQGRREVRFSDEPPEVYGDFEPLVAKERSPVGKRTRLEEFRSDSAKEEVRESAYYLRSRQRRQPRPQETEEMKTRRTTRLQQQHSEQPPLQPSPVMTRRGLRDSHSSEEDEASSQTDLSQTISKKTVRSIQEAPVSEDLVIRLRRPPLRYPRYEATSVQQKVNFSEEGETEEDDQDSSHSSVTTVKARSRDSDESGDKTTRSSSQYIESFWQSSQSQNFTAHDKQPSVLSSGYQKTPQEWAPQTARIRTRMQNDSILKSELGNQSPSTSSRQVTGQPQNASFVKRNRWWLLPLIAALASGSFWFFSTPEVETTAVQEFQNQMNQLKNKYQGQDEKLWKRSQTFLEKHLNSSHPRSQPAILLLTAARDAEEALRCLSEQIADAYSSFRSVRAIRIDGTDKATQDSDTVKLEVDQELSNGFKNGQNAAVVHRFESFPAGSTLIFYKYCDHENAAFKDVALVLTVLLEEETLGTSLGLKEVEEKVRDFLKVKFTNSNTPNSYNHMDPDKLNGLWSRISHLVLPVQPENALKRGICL
# Chain of Alpha-bungarotoxin (Bungarus multicinctus) (P60615 whole entry, looked up): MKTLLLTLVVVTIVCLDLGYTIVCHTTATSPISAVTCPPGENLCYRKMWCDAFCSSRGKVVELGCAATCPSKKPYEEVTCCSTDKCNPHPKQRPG
# Chain of Left-right determination factor 2 (Homo sapiens) (O00292 whole entry, looked up): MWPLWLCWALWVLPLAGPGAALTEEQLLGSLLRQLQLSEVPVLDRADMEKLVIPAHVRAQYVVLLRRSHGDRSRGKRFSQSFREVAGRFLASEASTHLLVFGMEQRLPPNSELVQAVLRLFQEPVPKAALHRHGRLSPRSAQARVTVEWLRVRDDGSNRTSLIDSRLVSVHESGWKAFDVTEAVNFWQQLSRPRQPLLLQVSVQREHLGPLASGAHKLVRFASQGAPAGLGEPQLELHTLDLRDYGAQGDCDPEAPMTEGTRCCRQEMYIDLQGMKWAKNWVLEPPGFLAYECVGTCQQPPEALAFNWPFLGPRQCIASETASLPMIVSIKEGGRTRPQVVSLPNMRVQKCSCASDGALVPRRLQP
# Chain of Albumin (Bos taurus) (P02769 whole entry, looked up): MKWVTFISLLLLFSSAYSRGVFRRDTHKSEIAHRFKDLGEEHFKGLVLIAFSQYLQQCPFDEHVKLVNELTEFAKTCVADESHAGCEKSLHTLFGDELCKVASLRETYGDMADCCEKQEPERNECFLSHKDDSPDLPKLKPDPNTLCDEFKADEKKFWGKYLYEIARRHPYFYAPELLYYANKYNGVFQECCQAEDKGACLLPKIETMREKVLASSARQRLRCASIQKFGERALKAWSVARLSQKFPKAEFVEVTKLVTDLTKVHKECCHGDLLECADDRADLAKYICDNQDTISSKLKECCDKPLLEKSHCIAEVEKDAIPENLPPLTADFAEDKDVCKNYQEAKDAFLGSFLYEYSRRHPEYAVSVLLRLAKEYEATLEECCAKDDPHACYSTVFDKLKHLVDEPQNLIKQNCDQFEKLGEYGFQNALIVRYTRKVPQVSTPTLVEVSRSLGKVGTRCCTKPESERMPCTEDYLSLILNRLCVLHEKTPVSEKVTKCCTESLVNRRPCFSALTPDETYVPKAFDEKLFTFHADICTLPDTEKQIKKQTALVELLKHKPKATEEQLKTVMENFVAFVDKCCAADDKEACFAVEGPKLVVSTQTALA
smiles,measurement,setting,value
CO[C@H]1O[C@H](CO)[C@@H](OC(=O)c2ccc(Br)cc2)[C@@H]2OC(=O)[C@@H](Cc3ccc4ccccc4c3)C/C=C/C[C@H](Cc3ccc4ccccc4c3)C(=O)O[C@@H]12,composite z-score,[1],0.872
same,z-score,[2],-1.13
same,composite z-score,[3],-0.255
same,composite z-score,[4],1.29
same,composite z-score,[5],-0.145
same,composite z-score,[6],-0.0894
same,composite z-score,[7],-0.16
same,composite z-score,[8],-0.241
same,composite z-score,[9],1.22
same,composite z-score,[10],0.528
same,composite z-score,Albumin (Bos taurus),0.934
same,composite Z-score,[11],0.589 (inactive)
same,composite z-score,[12],0.109
same,composite z-score,[13],0.0043
same,composite z-score,[14],0.63
same,composite z-score,[15],1.93
same,composite z-score,[16],0.547
same,composite z-score,Sam68 (KHDRBS1),1.24
same,composite z-score,[17],-0.517
same,composite z-score,[18],0.275
COCCOC(=O)N1C(=O)[C@@]2(c3cc(C#CC4(O)CCCCCC4)ccc31)[C@H](C(N)=O)[C@H]1C(=O)O[C@H](c3ccccc3)[C@H](c3ccccc3)N1[C@@H]2c1ccccc1OCCO,composite z-score,[1],1.38
same,z-score,[2],-3.3
same,composite z-score,[3],0.339
same,composite z-score,[4],-0.0545
same,composite z-score,[5],-0.0174
same,composite z-score,[6],-0.0758
same,composite z-score,[7],-0.223
same,composite z-score,[8],-0.531
same,composite z-score,[9],0.529
same,composite z-score,[10],1.01
same,composite z-score,Albumin (Bos taurus),0.199
same,composite Z-score,[11],-0.526 (inactive)
same,composite z-score,[12],-0.6
same,composite z-score,[13],-0.219
same,composite z-score,[14],0.541
same,composite z-score,[15],2
same,composite z-score,[16],0.591
same,composite z-score,Sam68 (KHDRBS1),1.31
same,composite z-score,[17],0.369
same,composite z-score,[18],0.845
NC(=O)N1C(=O)C2C(C1=O)C1C=C(c3ccc(CO)cc3)C2C(C2CC2)N1Cc1sc2ccccc2c1Cl (stereo not given),composite z-score,[1],0.0882
same,z-score,[2],-1.39
same,composite z-score,[3],1.27
same,composite z-score,[4],0.867
same,composite z-score,[5],0.163
same,composite z-score,[6],0.272
same,composite z-score,[7],0.0756
same,composite z-score,[8],0.264
same,composite z-score,[9],1.9
same,composite z-score,[10],2.12
same,composite z-score,Albumin (Bos taurus),0.849
same,composite Z-score,[11],0.742 (inactive)
same,composite z-score,[12],0.0225
same,composite z-score,[13],-0.101
same,composite z-score,[14],0.468
same,composite z-score,[15],1.67
same,composite z-score,[16],0.733
same,composite z-score,Sam68 (KHDRBS1),1.31
same,composite z-score,[17],0.441
same,composite z-score,[18],1.18
O=C1OC[C@@H](c2ccccc2)N2CC(/C=C/c3ccccc3)=CC12 (stereo not given in full),composite z-score,[1],-1.13
same,z-score,[2],-0.557
same,composite z-score,[3],-1.43
same,composite z-score,[4],-0.353
same,composite z-score,[5],-0.221
same,composite z-score,[6],-0.284
same,composite z-score,[7],-0.2
same,composite z-score,[8],-0.0118
same,composite z-score,[9],-0.383
same,composite z-score,[10],-0.273
same,composite z-score,Albumin (Bos taurus),0.0154
same,composite Z-score,[11],0.142 (inactive)
same,composite z-score,[12],-0.36
same,composite z-score,[13],-0.189
same,composite z-score,[14],0.453
same,composite z-score,[15],-0.428
same,composite z-score,[16],0.133
same,composite z-score,Sam68 (KHDRBS1),-1.57
same,composite z-score,[17],-0.713
same,composite z-score,[18],-0.044
O=C1O[C@@H](c2ccccc2)[C@@H](c2ccccc2)N2[C@@H](c3ccc(O)cc3)[C@]3(C(=O)Nc4ccccc43)[C@@H](C(=O)Nc3nc4ccccc4s3)[C@H]12,composite z-score,[1],1.36
same,z-score,[2],-2.35
same,composite z-score,[3],0.0034
same,composite z-score,[4],1.28
same,composite z-score,[5],-0.596
same,composite z-score,[6],0.0495
same,composite z-score,[7],0.0815
same,composite z-score,[8],-0.179
same,composite z-score,[9],0.0579
same,composite z-score,[10],1.32
same,composite z-score,Albumin (Bos taurus),0.625
same,composite Z-score,[11],-0.8 (inactive)
same,composite z-score,[12],0.0695
same,composite z-score,[13],-0.144
same,composite z-score,[14],0.613
same,composite z-score,[15],1.39
same,composite z-score,[16],0.399
same,composite z-score,Sam68 (KHDRBS1),1.31
same,composite z-score,[17],0.0129
same,composite z-score,[18],1.17
COc1ccc([Si](C)(C)[C@@H]2[C@@H](CCO)O[C@]3(C(=O)N(Cc4cccc(N5C(=O)c6cccc7cccc5c67)c4)c4ccccc43)[C@H]2C)cc1,composite z-score,[1],1.21
same,z-score,[2],-4.47
same,composite z-score,[3],-0.385
same,composite z-score,[4],0.831
same,composite z-score,[5],0.978
same,composite z-score,[6],-0.0758
same,composite z-score,[7],0.0815
same,composite z-score,[8],0.0601
same,composite z-score,[9],0.0561
same,composite z-score,[10],0.578
same,composite z-score,Albumin (Bos taurus),0.219
same,composite Z-score,[11],-0.139 (inactive)
same,composite z-score,[12],-0.0947
same,composite z-score,[13],-0.101
same,composite z-score,[14],0.428
same,composite z-score,[15],1.17
same,composite z-score,[16],-0.179
same,composite z-score,Sam68 (KHDRBS1),0.262
same,composite z-score,[17],-0.512
same,composite z-score,[18],0.48
